Source: ChEMBL document CHEMBL4513149, “CO-ADD screening of MMV (CH) - MMV compounds” (2021)
Entries with a potency or affinity are not part of this list.

Key:
Staphylococcus aureus = settings: Concentration 20 uM; ASSAY_TEST Inhibition of Bacterial Growth; detection method Absorption (OD600); MEDIA CAMHB; plate type 384well; NBS; CORNING #3640; time 18 hr
Escherichia coli = settings: Concentration 20 uM; ASSAY_TEST Inhibition of Bacterial Growth; detection method Absorption (OD600); MEDIA CAMHB; plate type 384well; NBS; CORNING #3640; time 18 hr

SMILES | Inhibition (Staphylococcus aureus) [%] | Inhibition (Escherichia coli) [%]
CC(C)(C)OC(=O)N1CCN(c2cc(-c3ccc(Oc4ccccc4)cc3)n[nH]2)CC1 | 17.78 | 7.28
Clc1cccc(CO[C@H]2CCc3ccccc3[C@@H]2n2ccnn2)c1 | -0.96 | 7.53
Nc1ncc(-c2cn[nH]c2)cc1-c1nc2cc(Cl)cnc2[nH]1 | -0.61 | 5.12
COc1ccc2nc(C)cc(OCC(=O)NCc3ccccc3)c2c1 | 12.19 | 7.22
CCCCS(=O)(=O)Nc1ccc2cnn(C)c2c1 | 17.72 | 10.93
Cc1cc(C)nc(-n2nc(C)cc2Nc2ccccc2)n1 | 9.46 | 5.87
COc1ccc(-c2onc(C(F)(F)F)c2-c2ccc(Cl)cc2)c(O)c1 | 22.97 | 5.79
CCC(C)NC(=O)c1ccc(NC(=O)C2(c3ccccc3)CCCC2)cc1 (centres undefined) | 13.32 | -4.39
C[C@H](C(N)=O)N1CCCC[C@H]1c1ccc(OCc2cccc(F)c2)cc1 | 21.57 | 11.68
Cc1ccccc1C(=O)N1N=C(Nc2ccccc2)SC1(C)C | 8.67 | 8.51
COc1cc(C2=NCCN2)ccc1-n1cc(-c2cccc(C3=NCCN3)c2)nn1.O=CO.O=CO | 1.49 | 8.11
Cc1nn(C(=O)Nc2cccc(C(F)(F)F)c2)c(C)c1Sc1ncccn1 | 14.85 | 7.79
Cc1ncc(-c2ccnc(Nc3ccc(S(C)(=O)=O)cc3)n2)n1C(C)C [AZD-5438] | 28.03 | 5.82
Nc1ncnc2c1c(Cc1cccc3ccccc13)nn2CC1CCNCC1 | -11.63 | -7.67
COc1ccc(CCN2CCC(NCc3cccc(N(C)C)c3)CC2)cc1 | 16.93 | 1.75
Cc1nc2ccccn2c1C(=O)NCc1ccc(Cl)cc1 | 22.95 | 5.6
CC(C)n1nc(-c2cc3c(Cl)cccc3[nH]2)c2c(N)ncnc21 | 11.03 | 4.95
CNc1snc(C)c1C(=O)NCCOc1ccc(OC)cc1 | 18.31 | 5.8
Cl.Cl.Cl.NS(=O)(=O)c1cncc(-c2ccc3nccc(-c4cn[nH]c4)c3n2)c1 | 9.83 | 6.62

SMILES | Inhibition (Staphylococcus aureus) [%] | Inhibition (Escherichia coli) [%]
CCN(CC)S(=O)(=O)c1ccc(Cl)c(C(=O)Nc2ccc3nc(C)sc3c2)c1 | 2.16 | 0.28
Nc1cccnc1Nc1ccc(Cl)cc1 | 2.93 | -1.63
O=C(Nc1cccc(-c2ccc(NCCCN3CCCC3)nc2)c1)c1ccccc1 | 10.81 | 7.66
CC(C)(C)CN1C(=O)C(c2ccccc2)(c2ccccc2)N=C1N | 17.09 | 4.18
CC(=O)O.CC(=O)O.Nc1ncnc2c1ncn2[C@@H]1O[C@H](COS(=O)(=O)NC(=O)c2ccccc2O)[C@@H](O)[C@H]1O | 15.68 | 5.07
CC(C)NCC(=O)Nc1cccc(C(=O)Nc2cccc(C(F)(F)F)c2)c1 | 3.81 | -2.15
CCOc1ccc2cc(-c3nn(C(C)(C)C)c(N)c3C(N)=O)cnc2c1.Cl | 14.66 | 7.93
CC(C)c1ncc(-c2ccncc2)c([C@H]2CC[C@H](CNC(=O)c3cccnc3)CC2)n1 | 19.09 | 13.72
Cc1ccc(S(=O)(=O)N2CCN(C(=O)c3cc(-c4ccccc4)n[nH]3)CC2)cc1 | 1.4 | 11.29
O=C(NCCc1c[nH]c2ccccc12)c1cc2ccccc2oc1=O | 13.99 | 9.41
Cc1cnc(N2CCN[C@@H](Cc3ccccc3)C2)nc1Oc1ccc(-n2ccnc2)cc1.Cl | 11.48 | -1.63
CN1CCC(c2cc(-c3ccncc3)c(-c3ccc(F)cc3)[nH]2)CC1 | -0.65 | -2.15
CN(C(=O)c1cc2c(-c3cncnc3)cccc2[nH]1)c1ccccc1 | 12.46 | 10.65
NCCC(O)C(=O)N[C@@H]1C[C@H](N)[C@@H](OC2O[C@H](CN)[C@@H](O)[C@H](O)[C@H]2O)[C@H](O)C1OC1O[C@H](CO)[C@@H](O)[C@H](N)[C@H]1O.O=S(=O)(O)O.O=S(=O)(O)O (some centres undefined) | 14.32 | 11.24
Cc1ccc(NC(=O)CC2COc3ccccc3O2)cc1Cl (centres undefined) | 15.28 | 6.03
c1ccc(-c2[nH]c3ccccc3c2C(c2ccccn2)N2CCCC2)cc1 (centres undefined) | 7 | 3.92
CC(C(=O)Nc1ccc2oc(-c3ccncc3)nc2c1)c1ccccc1 (centres undefined) | 33.61 | 6.76
O=C(Nc1cccc(Cl)c1)c1cnc(N2CCN(c3ccncc3)CC2)c(Cl)c1 | 19.29 | 6.8
